Experimental data taken from publication PMC9838217, “Structure of SALL4 zinc finger domain reveals link between AT-rich DNA binding and Okihiro syndrome”.
Positions count from the first letter of the chain named.

Assays:
Experiment in all cases: HT-SELEX; high values mean tight binding
Settings in all cases: protein: recombinant; vector His6-GST; dsDNA, one strand shown
SALL4 ZFC4 WT (HT-SELEX) = target: T1, SALL4 ZFC4 WT (HT-SELEX) (Mus musculus, UniProt Q8BX22 870-940)
T1 sequence: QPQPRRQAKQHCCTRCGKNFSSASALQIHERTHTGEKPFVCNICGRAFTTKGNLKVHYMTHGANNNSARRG
In short: (§1)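 In triplicate selections of up to 6 cycles, purified recombinant mouse SALL4 zinc finger cluster 4 (residues 870–940, 1 µg) was incubated 10 min at room temperature with library DNA (1.5 µg, then 200 ng) in 100 µl of 10 mM Tris–HCl pH 7.5, 50 mM NaCl, poly(dI-dC) and DTT, and complexes were captured on Ni2+ beads, washed and PCR-amplified. Sequencing was done on MiSeq with scanning for 6-mers. The binding signal is each canonical k-mer's read fraction, reported as fold change against the initial random library.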

[1] = target: T2, SALL4 ZFC4 R900W (HT-SELEX) (Mus musculus, UniProt Q8BX22 870-940, R900W)
T2 sequence: T1 sequence with R31W
In short: as §1

[2] = target: T3, SALL4 ZFC4 G921D (HT-SELEX) (Mus musculus, UniProt Q8BX22 870-940, G921D)
T3 sequence: T1 sequence with G52D
In short: as §1

Sequence | binding signal (SALL4 ZFC4 WT (HT-SELEX)) [fold-change vs cycle 0] | binding signal [1] [fold-change vs cycle 0] | binding signal [2] [fold-change vs cycle 0]
GTTAAC | 1.39 ± 0.126 | 1.53 ± 0.0957 | 1.38 ± 0.101
CGGTTC | 0.342 ± 0.0141 | 0.423 ± 0.038 | 0.53 ± 0.0844
ACTGGG | 0.468 ± 0.0365 | 0.547 ± 0.0062 | 0.615 ± 0.0193
AGTTGC | 0.578 ± 0.0388 | 0.664 ± 0.014 | 0.77 ± 0.0363
GAAAGA | 1.32 ± 0.0648 | 1.52 ± 0.0726 | 1.36 ± 0.0863
GGCTAA | 0.523 ± 0.0366 | 0.619 ± 0.0212 | 0.728 ± 0.0327
GAAATC | 1.25 ± 0.0302 | 1.28 ± 0.0173 | 1.27 ± 0.0773
CAGAAC | 0.725 ± 0.0111 | 0.847 ± 0.0358 | 0.863 ± 0.0478
GCTATA | 1.13 ± 0.0575 | 1.11 ± 0.0825 | 1.15 ± 0.0714
ATTGTA | 2.07 ± 0.0871 | 2.03 ± 0.111 | 1.79 ± 0.162
ACCGTA | 0.728 ± 0.0197 | 0.818 ± 0.0316 | 0.868 ± 0.0103
CTCGAC | 0.348 ± 0.0179 | 0.396 ± 0.0285 | 0.539 ± 0.0655
ACGTTC | 0.7 ± 0.0339 | 0.844 ± 0.024 | 0.8714 ± 0.00795
ACATCC | 0.877 ± 0.0368 | 0.969 ± 0.0252 | 0.991 ± 0.0197
CCTTTA | 1.31 ± 0.0506 | 1.47 ± 0.0755 | 1.33 ± 0.0771
